Measurements reported in PubChem BioAssay.
For some assays here: Measured potencies and affinities stand elsewhere. The source made the active and inactive calls. Unless noted, the rule behind the calls is not given here.

Columns and labels:
[1] = antimalarial activity against Dd2 strain (AID 2302;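 active = growth inhibition above 50% at the single 2 µM test dose, taken to imply half-maximal potency below 2 µM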;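 note: 0% = DMSO untreated growth and 100% = chloroquine plus artemisinin killed control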); conditions: P. falciparum Dd2 in RBCs, LDH growth readout, 72 h; at 2 µM; hits give high values
[2] = human hepatoma cell viability loss – ATP luminescence, cytotoxicity control for P. falciparum antimalarial project, primary screen (AID 2303;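 active = inhibition above 50%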;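 note: 0% = DMSO wells and 100% = digitonin-killed cells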); conditions: HepG2 viability, 24-48 h, at 10 µM, hits give high values
[3] = biological target: L-lactate dehydrogenase (Plasmodium falciparum (isolate CDC / Honduras)) (UniProt Q27743); test: PfLDH activity inhibition – cell lysate, 3D7 strain, counter-screen for P. falciparum growth inhibition project (AID 2304);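 note: 0% = vehicle and 100% = reference inhibitor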; conditions: P. falciparum 3D7 crude extract, LDH APAD/NBT absorbance; at 2 µM; hits give high values
Sequence of L-lactate dehydrogenase (Plasmodium falciparum (isolate CDC / Honduras)) (Q27743 whole entry, looked up): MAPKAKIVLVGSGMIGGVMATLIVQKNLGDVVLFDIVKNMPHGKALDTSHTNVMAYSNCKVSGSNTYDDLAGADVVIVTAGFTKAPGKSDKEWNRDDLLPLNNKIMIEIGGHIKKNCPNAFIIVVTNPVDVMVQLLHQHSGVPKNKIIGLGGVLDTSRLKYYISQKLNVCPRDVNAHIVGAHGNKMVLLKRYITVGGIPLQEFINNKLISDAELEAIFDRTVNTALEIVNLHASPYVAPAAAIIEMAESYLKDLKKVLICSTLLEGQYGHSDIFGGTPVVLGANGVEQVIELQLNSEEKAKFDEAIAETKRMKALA

[4] = inhibition of 3D7 malaria parasite growth – strain 3D7 (AID 2306);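 note: 0% = DMSO wells and 100% = chloroquine plus artemisinin control wells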; conditions: P. falciparum 3D7 erythrocytic growth, LDH absorbance, 72 h; at 2 µM; hits give high values
[5] = biological target: Calcium-dependent protein kinase 1 (Plasmodium falciparum (isolate 3D7)) (UniProt P62344); test: PfCDPK1 kinase inhibitors, biochemical, TCAMS library (AID 1159585; cut-off not given, nearly all actives have IC50 up to about 0.98 µM;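 note: inhibitors leave more ATP so luminescence rises with inhibition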); conditions: recombinant PfCDPK1, Kinase-Glo ATP depletion luminescence
Sequence of Calcium-dependent protein kinase 1 (Plasmodium falciparum (isolate 3D7)) (P62344 whole entry, looked up): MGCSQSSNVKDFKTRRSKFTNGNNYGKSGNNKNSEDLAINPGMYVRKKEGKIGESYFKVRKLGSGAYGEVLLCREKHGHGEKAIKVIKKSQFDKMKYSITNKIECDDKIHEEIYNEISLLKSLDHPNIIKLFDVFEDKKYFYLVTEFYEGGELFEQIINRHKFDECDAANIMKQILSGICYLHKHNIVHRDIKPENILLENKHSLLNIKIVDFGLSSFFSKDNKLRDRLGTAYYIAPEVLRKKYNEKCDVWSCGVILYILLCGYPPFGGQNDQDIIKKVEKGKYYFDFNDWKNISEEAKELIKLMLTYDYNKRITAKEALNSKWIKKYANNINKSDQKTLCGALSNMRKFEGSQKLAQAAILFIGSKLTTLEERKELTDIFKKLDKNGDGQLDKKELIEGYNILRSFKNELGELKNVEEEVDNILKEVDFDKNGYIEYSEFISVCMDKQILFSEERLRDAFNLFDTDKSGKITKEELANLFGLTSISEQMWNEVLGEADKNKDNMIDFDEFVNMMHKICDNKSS

[6] = biological target: Plasmodium falciparum protein kinase 6 (PK6, PF3D7_1337100) (UniProt Q8IDW1); test: PfPK6 kinase inhibitors, biochemical, TCAMS library (AID 1159586); conditions: recombinant PfPK6, Kinase-Glo ATP depletion luminescence
Sequence of Plasmodium falciparum protein kinase 6 (PK6, PF3D7_1337100) (Q8IDW1 1-305): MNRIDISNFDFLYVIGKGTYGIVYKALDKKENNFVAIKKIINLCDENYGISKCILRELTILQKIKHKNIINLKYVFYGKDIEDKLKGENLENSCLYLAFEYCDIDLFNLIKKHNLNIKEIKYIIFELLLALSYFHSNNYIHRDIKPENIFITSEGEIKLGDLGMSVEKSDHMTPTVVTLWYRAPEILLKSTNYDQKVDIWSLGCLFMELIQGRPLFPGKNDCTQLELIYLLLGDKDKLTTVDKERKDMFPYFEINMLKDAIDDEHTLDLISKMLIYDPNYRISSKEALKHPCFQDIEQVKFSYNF

[7] = biological target: Protein kinase 7 (PK7), Plasmodium falciparum 3D7 (PF3D7_0213400) (UniProt Q7YTF7); test: inhibition of Plasmodium PK7 catalytic activity – biochemical, TCAMS antimalarial set, Kinase-Glo luminescence (AID 1159587); conditions: recombinant PfPK7, Kinase-Glo ATP depletion luminescence
Sequence of Protein kinase 7 (PK7), Plasmodium falciparum 3D7 (PF3D7_0213400) (Q7YTF7 1-343): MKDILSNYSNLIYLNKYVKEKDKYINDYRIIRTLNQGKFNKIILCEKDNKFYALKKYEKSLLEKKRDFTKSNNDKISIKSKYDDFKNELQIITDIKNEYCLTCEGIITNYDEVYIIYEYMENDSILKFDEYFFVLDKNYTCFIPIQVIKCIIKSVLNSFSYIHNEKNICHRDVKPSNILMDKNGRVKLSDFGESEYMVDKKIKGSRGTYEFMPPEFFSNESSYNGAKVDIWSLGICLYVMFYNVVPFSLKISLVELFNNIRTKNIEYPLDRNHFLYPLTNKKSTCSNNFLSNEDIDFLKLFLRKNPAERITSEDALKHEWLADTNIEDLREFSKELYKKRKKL

[8] = biological target: Calcium-dependent protein kinase 4 (Plasmodium falciparum (isolate 3D7)) (UniProt Q8IBS5); test: PfCDPK4 kinase inhibitors, biochemical, TCAMS library (AID 1159588; cut-off not given, nearly all actives have IC50 up to about 0.91 µM); conditions: recombinant PfCDPK4, Kinase-Glo ATP depletion luminescence
Sequence of Calcium-dependent protein kinase 4 (Plasmodium falciparum (isolate 3D7)) (Q8IBS5 whole entry, looked up): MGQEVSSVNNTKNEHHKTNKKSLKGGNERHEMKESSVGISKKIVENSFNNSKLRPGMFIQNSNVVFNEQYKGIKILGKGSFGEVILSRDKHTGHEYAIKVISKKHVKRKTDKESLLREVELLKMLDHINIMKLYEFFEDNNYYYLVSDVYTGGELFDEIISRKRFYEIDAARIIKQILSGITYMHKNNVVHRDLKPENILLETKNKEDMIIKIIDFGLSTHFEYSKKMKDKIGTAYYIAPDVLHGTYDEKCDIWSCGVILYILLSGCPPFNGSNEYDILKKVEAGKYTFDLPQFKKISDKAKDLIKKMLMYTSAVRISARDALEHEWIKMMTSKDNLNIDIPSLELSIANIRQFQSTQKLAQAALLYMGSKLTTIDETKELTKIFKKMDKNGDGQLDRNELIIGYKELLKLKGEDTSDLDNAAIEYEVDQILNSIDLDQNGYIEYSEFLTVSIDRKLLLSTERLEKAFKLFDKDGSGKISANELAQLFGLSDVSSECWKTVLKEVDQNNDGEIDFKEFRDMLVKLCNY

CN1CCCC1CCNc1ncc2c(-c3ccc(NC(=O)Nc4cc(C(F)(F)F)ccc4F)cc3)nn(C)c2n1 (stereo not given)
inactive: inhibition [3] 0% | outcome [5] | outcome [6] | outcome [7] | outcome [8]
active: growth inhibition [1] 72% | inhibition [2] 74% | growth inhibition [4] 96%

COC(=O)C1=C(C)NC2=C(C(=O)CC(c3ccc(OC)c(OC)c3)C2)C1c1cccc(O)c1 (stereo not given)
inactive: inhibition [2] 2% | inhibition [3] 5% | outcome [5] | outcome [6] | outcome [7] | outcome [8]
active: growth inhibition [1] 69% | growth inhibition [4] 99%

CC(C)c1cccc(C(NC(=O)[C@H]2Cc3ccccc3CN2C(=O)c2cccc(N3CCOCC3)c2)C2CCCC2)c1 (stereo not given in full)
inactive: inhibition [2] 3% | inhibition [3] 1% | outcome [5] | outcome [6] | outcome [7] | outcome [8]
active: growth inhibition [1] 96% | growth inhibition [4] 94%

O=C(Nc1cccc(CN2CCCN(Cc3cccc(Cl)c3)CC2)c1)c1ccc(-c2ccccc2)cc1
inactive: growth inhibition [1] 14% | inhibition [2] 44% | inhibition [3] 1% | outcome [5] | outcome [6] | outcome [7] | outcome [8]
active: growth inhibition [4] 86%

O=C(/C=C/c1ccc(Cl)c(Cl)c1)NCCCCCN1CCC(NC(=O)Nc2cccc(Cl)c2Cl)CC1
active: inhibition [2] 99% | growth inhibition [4] 104%
inactive: growth inhibition [1] 35% | inhibition [3] -5% | outcome [5] | outcome [6] | outcome [7] | outcome [8]

CN1CCC(N2CCN(Cc3cccc(-c4ccc(-c5nc6ccc(C(F)(F)F)cc6[nH]5)cc4)c3)CC2)CC1
active: growth inhibition [1] 91% | inhibition [2] 100% | growth inhibition [4] 101%
inactive: inhibition [3] 4% | outcome [5] | outcome [6] | outcome [7] | outcome [8]

O=S(=O)(Nc1cccc(CCN2CCC(N3CCCCC3)CC2)c1)c1cccc2ccccc12
inactive: inhibition [2] 23% | inhibition [3] 2% | outcome [5] | outcome [6] | outcome [7] | outcome [8]
active: growth inhibition [1] 63% | growth inhibition [4] 99%

CCCNC[C@@H](O)[C@H](Cc1ccccc1)NC(=O)c1cc(NCC)cc(N2CCCC2=O)c1
inactive: inhibition [2] -9% | inhibition [3] 1% | outcome [5] | outcome [6] | outcome [7] | outcome [8]
active: growth inhibition [1] 76% | growth inhibition [4] 100%

O=C(CCCCCNC(=O)c1ccc(O)c(-c2ccc(Cl)c(Cl)c2)c1)NC1CCCc2ccccc21 (stereo not given)
inactive: growth inhibition [1] 13% | inhibition [2] -7% | inhibition [3] -6% | outcome [5] | outcome [6] | outcome [7] | outcome [8]
active: growth inhibition [4] 97%

CCOC(=O)c1ccc(NC(=O)Nc2ccc(-c3ccc(-c4nc5ccccc5[nH]4)cc3)cc2)cc1
inactive: inhibition [2] 49% | inhibition [3] 0% | outcome [5] | outcome [6] | outcome [7] | outcome [8]
active: growth inhibition [1] 100% | growth inhibition [4] 101%

CC1(C)N=C(N)NC(NOCC=Cc2ccccc2)=N1
inactive: growth inhibition [1] 2% | inhibition [2] 35% | inhibition [3] -2% | outcome [5] | outcome [6] | outcome [7] | outcome [8]
active: growth inhibition [4] 98%

Fc1ccc(NC(=S)NN=Cc2ccccn2)cc1
active: growth inhibition [1] 67% | inhibition [2] 56% | growth inhibition [4] 95%
inactive: inhibition [3] -1% | outcome [5] | outcome [6] | outcome [7] | outcome [8]

Cc1cc(=O)c(-c2ccc(Oc3ccc(Cl)cc3Cl)cc2)c(C)[nH]1
active: growth inhibition [1] 73% | growth inhibition [4] 93%
inactive: inhibition [2] -1% | inhibition [3] -2% | outcome [5] | outcome [6] | outcome [7] | outcome [8]

COc1ccc(CNC(=O)Nc2cc3cc(-c4ccc(CN(C)C)cc4)ccc3n3c(C)nnc23)cc1
inactive: inhibition [3] -4% | outcome [5] | outcome [6] | outcome [7] | outcome [8]
active: growth inhibition [1] 80% | inhibition [2] 99% | growth inhibition [4] 93%

COc1ccc(-c2csc3nc(C)nc(Cl)c23)cc1OC
active: growth inhibition [1] 95% | growth inhibition [4] 97%
inactive: inhibition [2] -10% | inhibition [3] -6% | outcome [5] | outcome [6] | outcome [7] | outcome [8]

Cc1cc(N[C@@H](Cc2ccccc2)C(=O)Nc2ccccc2)nc(NCCc2ccc(F)cc2)n1
active: growth inhibition [1] 81% | growth inhibition [4] 96%
inactive: inhibition [2] 26% | inhibition [3] 0% | outcome [5] | outcome [6] | outcome [7] | outcome [8]

CCNc1cc(C(=O)N[C@@H](Cc2ccccc2)[C@H](O)CNC23CC4CC(CC(C4)C2)C3)cc(N2CCCCS2(=O)=O)c1
inactive: inhibition [2] 3% | inhibition [3] -2% | outcome [5] | outcome [6] | outcome [7] | outcome [8]
active: growth inhibition [1] 99% | growth inhibition [4] 98%

CN(C)CCCOc1cccc(NC(=O)Nc2ccc(-c3ccccc3)cc2)c1
active: growth inhibition [4] 91%
inactive: growth inhibition [1] 14% | inhibition [2] 9% | inhibition [3] -8% | outcome [5] | outcome [6] | outcome [7] | outcome [8]

COc1ccc2sc(CNCCCNc3cc(=O)c4ccccc4[nH]3)c(Cl)c2c1
active: growth inhibition [4] 85%
inactive: growth inhibition [1] 42% | inhibition [2] 1% | inhibition [3] -4% | outcome [5] | outcome [6] | outcome [7] | outcome [8]

CCOC(=O)c1ccc2nc(-c3ccc(C(=O)NC4CCN(Cc5ccccc5)CC4)s3)[nH]c2c1
inactive: inhibition [2] 32% | inhibition [3] -2% | outcome [5] | outcome [6] | outcome [7] | outcome [8]
active: growth inhibition [1] 95% | growth inhibition [4] 100%

CC(=O)Nc1ccc(C(=O)NC2CCN(c3ccnc4cc(Cl)ccc34)CC2)cc1
inactive: inhibition [2] 5% | inhibition [3] -4% | outcome [5] | outcome [6] | outcome [7] | outcome [8]
active: growth inhibition [1] 99% | growth inhibition [4] 101%

COc1ccc2nccc([C@@H](O)CN3CCC(NC(=O)/C=C/c4cc(F)cc(Br)c4)CC3)c2c1
active: growth inhibition [1] 50% | growth inhibition [4] 95%
inactive: inhibition [2] 24% | inhibition [3] 7% | outcome [5] | outcome [6] | outcome [7] | outcome [8]

COc1cccc(-c2cc(C(F)(F)F)n3ncc(C(=O)Nc4cc(Cl)ccc4O)c3n2)c1
active: growth inhibition [1] 99% | growth inhibition [4] 99%
inactive: inhibition [2] -9% | inhibition [3] 5% | outcome [5] | outcome [6] | outcome [7] | outcome [8]

Cc1ccccc1C1CCN(C2CCC(NC(=O)c3ccc(-c4cccc(C(F)(F)F)c4)o3)CC2)CC1 (stereo not given)
inactive: inhibition [3] -2% | outcome [5] | outcome [6] | outcome [7] | outcome [8]
active: growth inhibition [1] 101% | inhibition [2] 56% | growth inhibition [4] 99%

COc1ccc(-c2ccc(NC(=O)c3ccc(Cl)cc3)cc2)cc1CN(C)CCO
inactive: growth inhibition [1] 43% | inhibition [2] 43% | inhibition [3] 0% | outcome [5] | outcome [6] | outcome [7] | outcome [8]
active: growth inhibition [4] 92%

O=C(NC1CCN(Cc2ccc3c(c2)OCCO3)CC1)c1ccc(-c2cccc(Cl)c2)s1
active: growth inhibition [4] 93%
inactive: growth inhibition [1] 9% | inhibition [2] 46% | inhibition [3] -5% | outcome [5] | outcome [6] | outcome [7] | outcome [8]

Nc1nccc2ccc(-c3cccc(O)c3)cc12
inactive: inhibition [2] 43% | inhibition [3] 7% | outcome [5] | outcome [6] | outcome [7] | outcome [8]
active: growth inhibition [1] 71% | growth inhibition [4] 95%

O=C(/C=C/c1ccc(Cl)c(Cl)c1)NCCCCCN1CCC(c2[nH]nc(-c3ccccc3)c2Br)CC1
active: inhibition [2] 100% | growth inhibition [4] 95%
inactive: growth inhibition [1] 23% | inhibition [3] 1% | outcome [5] | outcome [6] | outcome [7] | outcome [8]

Cc1cc(NCc2ccccc2)nc2cc(O)ccc12
inactive: inhibition [2] -7% | inhibition [3] 6% | outcome [5] | outcome [6] | outcome [7] | outcome [8]
active: growth inhibition [1] 80% | growth inhibition [4] 98%

CCN(CC)CCN(Cc1ccc(-c2ccc(C(F)(F)F)cc2)cc1)C(=O)Cn1nc(-c2ccc(C(F)(F)F)cc2)ccc1=O
inactive: inhibition [2] 44% | inhibition [3] -2% | outcome [5] | outcome [6] | outcome [7] | outcome [8]
active: growth inhibition [1] 83% | growth inhibition [4] 100%

Cc1cc(NCc2ccc(F)cc2)nc2cc(O)ccc12
inactive: inhibition [2] 14% | inhibition [3] -7% | outcome [5] | outcome [6] | outcome [7] | outcome [8]
active: growth inhibition [1] 85% | growth inhibition [4] 98%

COc1cc(OC)c(NC(=O)COc2ccc(C)cc2)cc1Cl
inactive: inhibition [2] -7% | inhibition [3] 3% | outcome [5] | outcome [6] | outcome [7] | outcome [8]
active: growth inhibition [1] 90% | growth inhibition [4] 86%

O=C(NCCc1ccccc1)N(Cc1ccccc1-c1ccc(CNC2CCCC2)cc1)C1CCN(Cc2ccccc2)CC1
inactive: inhibition [3] 1% | outcome [5] | outcome [6] | outcome [7] | outcome [8]
active: growth inhibition [1] 95% | inhibition [2] 96% | growth inhibition [4] 96%

CC(C)c1cn2c3c(cc(C(=O)N[C@@H](Cc4ccccc4)[C@H](O)CNC4CCOCC4)cc13)N(C)S(=O)(=O)CC2
active: growth inhibition [1] 99% | growth inhibition [4] 98%
inactive: inhibition [2] 9% | inhibition [3] -6% | outcome [5] | outcome [6] | outcome [7] | outcome [8]

CCCCOc1cc(CNCCCCCCNCc2cc(OCCCC)cc3ccccc23)c2ccccc2c1
inactive: inhibition [3] -5% | outcome [5] | outcome [6] | outcome [7] | outcome [8]
active: growth inhibition [1] 92% | inhibition [2] 99% | growth inhibition [4] 101%

CCN(CCCN1CCCCC1)c1cc(C)nc(Nc2ccc(Cl)c(C(F)(F)F)c2)n1
active: growth inhibition [1] 55% | growth inhibition [4] 96%
inactive: inhibition [2] 43% | inhibition [3] 2% | outcome [5] | outcome [6] | outcome [7] | outcome [8]

Nc1c2c(nc3ccc(Oc4ccc(Cl)cc4)cc13)CCCC2
inactive: inhibition [2] 42% | inhibition [3] -8% | outcome [5] | outcome [6] | outcome [7] | outcome [8]
active: growth inhibition [1] 65% | growth inhibition [4] 100%

Cc1c(C)c2c(c(C)c1O)CC[C@@](C)(C(=O)N1CCC(CCN3CCC(c4c[nH]c5ccccc45)CC3)CC1)O2
active: growth inhibition [1] 91% | growth inhibition [4] 98%
inactive: inhibition [2] 37% | inhibition [3] 6% | outcome [5] | outcome [6] | outcome [7] | outcome [8]

Cc1nc2sccn2c1C(=O)NCCc1ccccc1Cl
inactive: growth inhibition [1] 1% | inhibition [2] 6% | inhibition [3] 3% | outcome [5] | outcome [6] | outcome [7] | outcome [8]
active: growth inhibition [4] 96%

Cc1cc(N[C@@H](Cc2ccccc2)C(=O)NCCOc2ccccc2)nc(NCc2ccccc2C)n1
inactive: inhibition [2] 32% | inhibition [3] -3% | outcome [5] | outcome [6] | outcome [7] | outcome [8]
active: growth inhibition [1] 80% | growth inhibition [4] 100%
